Experimental data from PubChem BioAssay AID1159580 (chemical genetic matrix, 2015).
The whole screen tested about 5,500 compounds, of which about 2,000 (36%) were called active. Not shown: some 18% with an inconclusive outcome. No stated cut-off is given here; in the data, active means normalized growth mostly below about 0.91 (no sharp cut-off); inconclusive means no clear call, values can overlap the other calls; inactive means mostly above about 0.92. Some of the results follow.

Assay: chemical genetic growth profiling, strain panel (AID 1159580);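 further: tested at 20 µM; growth read once vehicle control cultures reached saturation at 30 °C; 1 = growth at the plate median or of vehicle wells; lower values mean less growth of the strain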
Settings: growth OD

Measured: normalized growth

NS(=O)(=O)c1cc(C2(O)NC(=O)c3ccccc32)ccc1Cl (stereo unspecified)
inactive: S. cerevisiae deletion strains, locus YJR075W, strain HOC1, hits give low values 1.03 | S. cerevisiae deletion strains, locus YKL009W, strain mrt4, hits give low values 1.01 | S. cerevisiae deletion strains, locus YKL068W, hits give low values 1.01 | S. cerevisiae deletion strains, locus YKL085W, strain MDH1 (second series), hits give low values 1.01 | S. cerevisiae deletion strains, locus YKL085W, strain MDH1, hits give low values 1.01 | S. cerevisiae deletion strains, locus YKL160W, strain elf1, hits give low values 0.991 | S. cerevisiae deletion strains, locus YKL190W, strain CNB1, hits give low values 1.01 | S. cerevisiae deletion strains, locus YKR001C, strain vps1, hits give low values 1.02 | S. cerevisiae deletion strains, locus YKR026C, strain gcn3, hits give low values 0.978 | S. cerevisiae deletion strains, locus YKR091W, strain srl3, hits give low values 0.987 | S. cerevisiae deletion strains, locus YLL001W, strain dnm1, hits give low values 0.972 | S. cerevisiae deletion strains, locus YLL026W, hits give low values 0.988 | S. cerevisiae deletion strains, locus YLL041C, strain sdh2, hits give low values 0.981 | S. cerevisiae deletion strains, locus YLR027C, strain aat2, hits give low values 0.994 | S. cerevisiae deletion strains, locus YLR039C, strain RIC1, hits give low values 1.01 | S. cerevisiae deletion strains, locus YLR058C, strain SHM2, hits give low values 1.03 | S. cerevisiae deletion strains, locus YLR102C, strain apc9, hits give low values 1.01 | S. cerevisiae deletion strains, locus YLR113W, strain HOG1, hits give low values 0.969 | S. cerevisiae deletion strains, locus YLR221C, strain rsa3, hits give low values 0.981 | S. cerevisiae deletion strains, locus YLR258W, strain gsy2, hits give low values 0.999 | S. cerevisiae deletion strains, locus YLR262C, strain YPT6 (second series), hits give low values 1.01 | S. cerevisiae deletion strains, locus YLR262C, strain YPT6, hits give low values 1.04 | S. cerevisiae deletion strains, locus YLR268W, strain sec22, hits give low values 1.03 | S. cerevisiae deletion strains, locus YLR320W, strain mms22, hits give low values 0.976 | S. cerevisiae deletion strains, locus YLR330W, strain CHS5, hits give low values 1.02 | S. cerevisiae deletion strains, locus YLR342W, strain FKS1 (second series), hits give low values 1.01 | S. cerevisiae deletion strains, locus YLR342W, strain FKS1, hits give low values 0.987 | S. cerevisiae deletion strains, locus YLR357W, strain rsc2, hits give low values 1 | S. cerevisiae deletion strains, locus YLR370C, strain arc18, hits give low values 0.986 | S. cerevisiae deletion strains, locus YLR371W, strain rom2, hits give low values 1.02 | S. cerevisiae deletion strains, locus YLR384C, strain iki3, hits give low values 0.987 | S. cerevisiae deletion strains, locus YLR418C, strain cdc73, hits give low values 1.03 | S. cerevisiae deletion strains, locus YML016C, strain PPZ1, hits give low values 1.01 | S. cerevisiae deletion strains, locus YML032C, strain rad52, hits give low values 1.02 | S. cerevisiae deletion strains, locus YML120C, strain ndi1, hits give low values 0.983 | S. cerevisiae deletion strains, locus YML124C, strain tub3, hits give low values 1.02 | S. cerevisiae deletion strains, locus YMR058W, strain fet3, hits give low values 1.01 | S. cerevisiae deletion strains, locus YMR078C, strain ctf18, hits give low values 1.02 | S. cerevisiae deletion strains, locus YMR125W, strain sto1, hits give low values 1.01 | S. cerevisiae deletion strains, locus YMR129W, hits give low values 0.985 | S. cerevisiae deletion strains, locus YMR205C, strain PFK2, hits give low values 0.99 | S. cerevisiae deletion strains, locus YMR223W, strain ubp8, hits give low values 1.02 | S. cerevisiae deletion strains, locus YMR231W, strain pep5, hits give low values 0.994 | S. cerevisiae deletion strains, locus YMR263W, strain SAP30, hits give low values 1.01 | S. cerevisiae deletion strains, locus YMR307W, strain GAS1, hits give low values 0.984 | S. cerevisiae deletion strains, locus YNL067W, strain RPL9B, hits give low values 1.02 | S. cerevisiae deletion strains, locus YNL071W, strain lat1, hits give low values 0.989 | S. cerevisiae deletion strains, locus YNL153C, strain GIM3, hits give low values 1.02 | S. cerevisiae deletion strains, locus YNL183C, strain NPR1, hits give low values 0.948 | S. cerevisiae deletion strains, locus YNL209W, strain ssb2, hits give low values 0.997 | S. cerevisiae deletion strains, locus YNL233W, strain BNI4, hits give low values 1.02 | S. cerevisiae deletion strains, locus YNL248C, strain rpa49, hits give low values 1.02 | S. cerevisiae deletion strains, locus YNL250W, strain rad50, hits give low values 0.992 | S. cerevisiae deletion strains, locus YNL271C, strain bni1, hits give low values 1.02 | S. cerevisiae deletion strains, locus YNL298W, strain CLA4, hits give low values 1.03 | S. cerevisiae deletion strains, locus YNL307C, strain MCK1, hits give low values 1.02 | S. cerevisiae deletion strains, locus YNL322C, strain KRE1 (second series), hits give low values 0.983 | S. cerevisiae deletion strains, locus YNL322C, strain KRE1, hits give low values 1 | S. cerevisiae deletion strains, locus YNR049C, strain mso1, hits give low values 0.997 | S. cerevisiae deletion strains, locus YNR052C, strain pop2, hits give low values 1.01 | S. cerevisiae deletion strains, locus YOL006C, strain TOP1, hits give low values 1.1 | S. cerevisiae deletion strains, locus YOL012C, strain htz1 1.12 | S. cerevisiae deletion strains, locus YOL147C, strain pex11, hits give low values 1.01 | S. cerevisiae deletion strains, locus YOR001W, strain rrp6, hits give low values 0.987 | S. cerevisiae deletion strains, locus YOR061W, strain CKA2, hits give low values 1.01 | S. cerevisiae deletion strains, locus YOR069W, strain VPS5, hits give low values 1.01 | S. cerevisiae deletion strains, locus YOR070C, strain gyp1, hits give low values 0.991 | S. cerevisiae deletion strains, locus YOR080W, strain dia2, hits give low values 0.976 | S. cerevisiae deletion strains, locus YOR083W, strain WHI5, hits give low values 0.98 | S. cerevisiae deletion strains, locus YOR106W, strain vam3, hits give low values 1.01 | S. cerevisiae deletion strains, locus YOR136W, strain idh2, hits give low values 1.03 | S. cerevisiae deletion strains, locus YOR144C, strain elg1, hits give low values 1.02 | S. cerevisiae deletion strains, locus YOR184W, strain ser1, hits give low values 1.03 | S. cerevisiae deletion strains, locus YOR231W, strain MKK1, hits give low values 0.976 | S. cerevisiae deletion strains, locus YOR265W, strain rbl2, hits give low values 0.993 | S. cerevisiae deletion strains, locus YOR270C, strain vph1, hits give low values 1.01 | S. cerevisiae deletion strains, locus YOR290C, strain snf2, hits give low values 0.986 | S. cerevisiae deletion strains, locus YOR316C, strain cot1, hits give low values 1.02 | S. cerevisiae deletion strains, locus YPL051W, strain arl3, hits give low values 0.981 | S. cerevisiae deletion strains, locus YPL055C, strain LGE1, hits give low values 1.02 | S. cerevisiae deletion strains, locus YPL078C, strain atp4, hits give low values 0.984 | S. cerevisiae deletion strains, locus YPL106C, strain sse1, hits give low values 0.948 | S. cerevisiae deletion strains, locus YPL240C, strain hsp82, hits give low values 0.99 | S. cerevisiae deletion strains, locus YPL241C, strain CIN2, hits give low values 1.01 | S. cerevisiae deletion strains, locus YPL256C, strain CLN2, hits give low values 0.96 | S. cerevisiae deletion strains, locus YPR119W, strain clb2, hits give low values 1.01 | S. cerevisiae deletion strains, locus YPR141C, strain kar3, hits give low values 1.03 | S. cerevisiae deletion strains, locus YPR163C, strain tif3, hits give low values 1.01 | S. cerevisiae deletion strains, locus YPR167C, strain met16, hits give low values 1.02 | S. cerevisiae deletion strains, strain wtn01, hits give low values 1.04 | S. cerevisiae strains, strain wild type, hits give low values 1.01
